Measurements: PubChem BioAssay AID430 (Sanford-Burnham Center for Chemical Genomics, 2006)
Among all 63,000 compounds or so, about 1,100 (1.7%) were called active. This excerpt belongs to a sample that is enriched for actives. Results with a measured potency or affinity are listed apart. Values without a mark were called inactive. Rule as the data show it: active = cytotoxicity above about 50%; inactive = the rest.

Experiment: HPDE-C7 pancreatic duct cell viability loss – fluorescence, HTS (AID 430);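 also: cells exposed to compound for 48 hours before viability readout; 0% = vehicle and 100% = reference cytotoxic drug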
Settings: HPDE-C7 pancreatic duct cells viability, at 10 µM, stronger effect = higher value

SMILES	cytotoxicity
Cc1nn(Cc2ccccc2)c(C)c1C(=O)Nc1ccc(N2CCOCC2)cc1	6.2%
CCOC(=O)N1CCN(C(=O)CCc2c(C)nc3c(c(C)nn3-c3ccc(C)c(C)c3)c2C)CC1	-7.7%
COCCCN1C(=O)c2[nH]nc(-c3ccccc3O)c2C1c1ccc(Cl)cc1 (stereo not drawn)	67.3% (active)
O=C(c1ccco1)N1CCN(c2nc(C(F)(F)F)nc3c2nnn3Cc2ccccc2)CC1	11.6%
O=c1c2ccccc2nc(SCc2ccccc2)n1Cc1ccco1	8.4%
Cc1ccc(C(=O)CSC2=C(C#N)C(c3ccco3)C3=C(CC(C)(C)CC3=O)N2)cc1 (stereo not drawn)	7.1%
CCN(CC)c1ccc(C(=O)Nc2cccc(F)c2)cc1	34%
Cc1cc(C)n(-c2nnc3n2N=C(c2c[nH]c4ccccc24)CS3)n1	51.3% (active)
C=CCn1c(N)c(C(=O)Nc2ccccc2)c2nc3ccccc3nc21	66.5% (active)
Cc1ccc(C(=O)CSC2=C(C#N)C(c3ccco3)CC(=O)N2)c(C)c1 (stereo not drawn)	-3%
CCOc1ccc(C2N(c3cc(Cl)ccc3OC)C(=O)C3CCCN32)cc1OC (stereo not drawn)	-15.6%
CC1(C)CC(=O)C2=C(C1)NC(SCC(=O)Nc1ccccc1)=C(C#N)C2c1ccco1 (stereo not drawn)	-16.1%
c1ccc(CNc2nc3ccccc3[nH]2)cc1	-11.8%
CCOc1ccc(-c2nc(CSCC(=O)N3CCN(C(=O)c4ccco4)CC3)c(C)o2)cc1	-10.8%
CC(=O)c1ncnn1CC(=O)c1ccc(Cl)cc1Cl	13.6%
CC1CCN(CCCNC(=O)C2CCN(S(=O)(=O)N3CCCCC3)CC2)CC1	-11.8%
N#Cc1cc2sc3nnc(-c4ccncc4)n3c2cc1C#N	-14.9%
O=C1CC(N2CCOCC2)C(=O)N1CCc1ccccc1 (stereo not drawn)	5.1%
CCOC(=O)c1cccc(NC(=O)CSc2nnc(-c3ccncc3)n2CCCOC)c1	-11.4%
COc1cccc(-c2nc(N3CCCCC3C)c3ccccc3n2)c1O (stereo not drawn)	53% (active)
CCc1ccccc1-n1cnc2cc(C(=O)O)ccc21	-20.8%
Cc1ccc(CCNC(=O)NC(C)(C)C)cc1	-6.5%
COc1ccc(CN2CCN(C(=O)c3cc(OC)c(OC)c(OC)c3)CC2)cc1OC	-11.1%
CCCn1nnc(NC(=O)COc2ccc(Cl)cc2)n1	-10.6%
COc1ccc(-c2oc3ncnc(NCCN4CCOCC4)c3c2-c2ccc(OC)cc2)cc1	3.3%

SMILES	cytotoxicity
Cc1ccc(N(CC(=O)NC2CCCCCC2)S(=O)(=O)c2c(C)nn(C)c2C)cc1	3.4%
C[C@]12CC[C@@H]3c4ccc(O)cc4CC[C@H]3[C@@H]1CC[C@@H]2OC(=O)CCC(=O)O	4.5%
Cc1cccc(OCCc2nnc(N)s2)c1C	-15.8%
Cc1ccc(Cl)cc1NC(=O)Cn1cccc1	-2.6%
Cc1ccc(-c2noc(-c3cccs3)n2)cc1	0.6%
O=c1cc(CO)oc(C(Nc2ccccn2)c2ccccc2F)c1O (stereo not drawn)	-3.3%
Cc1ccc(C2CC(=O)Nc3cc4c(cc32)OCCO4)s1 (stereo not drawn)	-4.6%
COc1ccccc1NC(=O)C1=C(C)NC(SCC(=O)c2ccc(C)cc2)=C(C#N)C1c1ccco1 (stereo not drawn)	36.6%
Cc1cc(O)c(-c2n[nH]c3c2C(c2cccc(O)c2)N(Cc2cccnc2)C3=O)cc1Cl (stereo not drawn)	8%
O=C(O)c1ccc(COc2ccc(CO)cc2Cl)cc1	-12.9%
CCc1cc2c(N3CCCCC3)ncnc2s1	-21.8%
O=C(NCCCN1CCOCC1)c1c(F)cccc1F	18.7%
N#Cc1ccc(-c2ccco2)nc1SCC(=O)c1ccc(Cl)cc1	21.1%
Cc1ccc(Cl)cc1N1CCN(C(=O)c2cn(C)c(=O)c3c2c2ccccc2n3C)CC1	93.1% (active)
O=S(=O)(c1ccc(Oc2ccc(S(=O)(=O)N3CCOCC3)cc2)cc1)N1CCOCC1	-11.9%
CC1(C)CC(n2c(NCCO)nc3c(c2=O)C2(CCCC2)Cc2ccccc2-3)CCO1 (stereo not drawn)	56.4% (active)
O=C(c1ccc(Cn2cc(Br)cn2)cc1)N1CCN(c2ccccc2)CC1	53.1% (active)
CC(=O)Nc1ccc(S(=O)(=O)c2ccc(N)cc2)cc1	-11%
CC(NC(=O)Cn1cnc2c1c(=O)n(C)c(=O)n2C)c1ccccc1 (stereo not drawn)	-1.6%
CCCCOC(=O)n1c(=O)oc2cc(S(=O)(=O)N3CCCCC3)ccc21	4.7%
O=C(O)C1C2C=CC3(CN(Cc4ccco4)C(=O)C13)O2 (stereo not drawn)	-6.3%
CC(=O)Nc1sc(N)nc1-c1ccccc1	3.9%
CCN1CCN(C(c2cccs2)C(C)NC(=O)c2ccccc2)CC1 (stereo not drawn)	2.9%
CN1C(=O)c2cccc(NC(=O)Cc3ccccc3)c2C1=O	-1.7%
c1ccc(OCc2nn3c(Cn4nnc5ccccc54)nnc3s2)cc1	-15.5%

SMILES	cytotoxicity
Cc1cc(NC(=O)CCN2C(=O)c3ccccc3C2=O)no1	-2.5%
Cc1cc(NC(=O)CSc2nnc(Cn3c(=O)sc4ccccc43)n2-c2ccccc2C)no1	-24.2%
CCOC(=O)N1CCN(C(=O)C(CC(C)C)NC(=O)C2CCCCC2)CC1 (stereo not drawn)	-6.8%
CCN(CCCNC(=O)Cn1ncc2c(=O)oc3ccccc3c21)c1cccc(C)c1	55.1% (active)
COc1ccc(CNc2oc(-c3ccccc3)nc2C#N)cc1	5.7%
CC1=CC(c2ccccc2)n2nc(N3C(=O)c4ccccc4C3=O)nc2N1 (stereo not drawn)	-0.7%
CSc1ccc(C2C(C#N)=C(N)Oc3c2ccc(=O)c2c(C)oc(C)c32)cc1 (stereo not drawn)	-8.9%
CC1=C(C(=O)OCc2ccccc2)C(c2ccc(C)o2)C2=C(CCCC2=O)N1 (stereo not drawn)	54.4% (active)
Cc1cc(=O)[nH]c(SCc2cc(=O)n3nc(C)sc3n2)n1	2.5%
COc1nc(NC23CC4CC(CC(C4)C2)C3)nc(OC)n1	-8%
COc1ccc(-n2nnnc2SCC(=O)c2ccc(O)c(O)c2)cc1	17.9%
CC(C)COc1cccc(C(=O)Nc2ccc(S(=O)(=O)N3CCOCC3)cc2)c1	16.1%
CCOC(=O)c1ccc(NC(=O)CCc2nc(-c3ccccc3)no2)cc1	-1.1%
COc1ccc(C2=CC(c3ccc(F)cc3)n3nnnc3N2)cc1 (stereo not drawn)	-4%
Cc1cnc(C(=O)Nc2ccc(N3CCOCC3)cc2)cn1	1.3%
CCCn1c(CN(Cc2ccccc2)Cc2ccccc2)nc2c1c(=O)n(C)c(=O)n2C	-14.9%
Fc1ccc(C2=Nn3c(nnc3-c3n[nH]c4c3CCC4)SC2)cc1	0.5%
COc1cc(-c2cc(OC)c3c(C)oc(C)c3c(=O)c2)ccc1O	38%
COc1ccc(CCn2c(N)c(C(=O)NCc3ccco3)c3nc4ccccc4nc32)cc1OC	32.4%
CCOc1ccc(N(CC(=O)Nc2ccc(C)cc2)S(=O)(=O)c2c(C)noc2C)cc1	1.8%
CCN(CC)C(=O)N1CCC(NC(=O)Cc2ccccc2)CC1	-6.6%
COc1ccc(-c2nnc3sc(-c4ccccn4)nn23)cc1	-5.5%
CCCSc1nc2c(c(=O)[nH]c(=O)n2C)n1C	2.1%
Cn1cccc1CNC(=O)Nc1ccc(Cl)cc1	-23.2%
COc1ccccc1-n1c(SCC(=O)NC(C)(C)C)nnc1-c1ccco1	3.2%

SMILES	cytotoxicity
CCCN1CN(Cc2ccco2)c2nc3ccccc3n2C1	-15.1%
Cc1ccsc1-c1nc(CSCC(=O)NCc2ccc3c(c2)OCO3)c(C)o1	5.8%
COc1ccc(S(=O)(=O)C(C#N)c2nc3ccccc3nc2N2CCCC(C)C2)cc1 (stereo not drawn)	61.7% (active)
O=C(CSc1nnc(COc2ccc(Cl)cc2)o1)OC1CCCCC1	-7.9%
CCCCn1c(NC(=O)c2ccccc2Cl)c(C#N)c2nc3ccccc3nc21	61.7% (active)
O=C(NCc1cccnc1)c1ccc(COc2ccccc2Br)o1	13.1%
Fc1cccc2sc(Nc3nnc(-c4ccccc4)o3)nc12	53.3% (active)
Cc1c(C(=O)Nn2cnnc2)oc2ccccc12	-26.6%
C=Cn1ccnc1P(=S)(c1ccc2c(c1)c1ccccc1n2CC)c1nccn1C=C	73.4% (active)
COc1ccc2nc3c(cc2c1)c(NC(=O)c1cccs1)nn3CC(C)C	50.8% (active)
COc1cc(C2C3=C(CC(c4ccco4)CC3=O)Nc3ccccc3N2C(C)=O)cc(OC)c1OC (stereo not drawn)	-7.9%
CC(=O)OCC(=O)NCc1ccc2c(c1)OCO2	-32.4%
O=C(CSc1nc2ccccc2o1)Nc1ccccc1	-13.9%
CN1CCN(c2nc(N3CCN(CCO)CC3)nc3ccccc23)CC1	-2.1%
COc1ccc(OC)c(NS(=O)(=O)c2ccc3c(c2)CCC(=O)N3)c1	3.3%
N#Cc1nc(COc2ccc(-c3ccccc3)cc2)oc1NCc1cccnc1	61.9% (active)
COc1cc(NCCCC(C)N)c2ncccc2c1 (stereo not drawn)	-12.1%
c1ccc(Nc2ncnc3c2oc2ccccc23)cc1	-9.3%
CC(=O)N1CCN(Cc2cc(=O)n3cc(Cl)c(C)c(Cl)c3n2)CC1	-7.9%
CC(Sc1nnc(Cn2c(=O)sc3ccccc32)n1C)c1ccccc1 (stereo not drawn)	-13.8%
Cc1nc2c3c(-c4ccccc4)c(-c4ccccc4)oc3ncn2n1	-9.4%
Oc1ccc2c(c1)oc1cc(O)ccc12	56.4% (active)
COCCn1c(SCC(=O)Nc2nnc(C)s2)nnc1-c1cc2ccccc2cc1O	7.4%
